In PubChem BioAssay one finds activity remaining data, which are given here for 34 molecules.

SMILES strings stand for the structures. Calls of active or inactive are those of the source. How the calls were made is not given here.

This experiment has as its system Aerobactin synthetase IucA (Klebsiella pneumoniae hvKP1). As to the kind of experiment: Biochemical IucA enzyme inhibition primary screen of the Spectrum library (AID 1346200).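 Further: 100% = wells without compound and 0% = wells lacking enzyme.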 Conditions: malachite green pyrophosphate, A620, at 8 µM, active compounds read low.
For `CC1=C(/C=C/C(C)=C/C=C/C(C)=C/CO)C(C)(C)CCC1`, the activity remaining was 105% (inactive). Consider `CCCCCC(C)N` (centres undefined), for which the activity remaining was 111% (inactive). As to `CC1Cc2ccccc2N1NC(=O)c1ccc(Cl)c(S(N)(=O)=O)c1` (centres undefined), the activity remaining is 101% (inactive). As to `CCCc1cc(OC)c2c(c1)OCO2`, the activity remaining is 106% (inactive). Take `CC(C)(C)NC[C@H](O)c1ccc(O)c(CO)c1`: the activity remaining is 112% (inactive). As for `COC1CC(O[C@H]2CC[C@]3(C=O)C4CC[C@]5(C)C(C6=CC(=O)OC6)CC[C@]5(O)C4CC[C@]3(O)C2)OC(C)C1O` (some centres undefined), the figure is 117% (inactive); as for `CC(=O)[C@H]1CCC2C3C[C@H](C)C4=CC(=O)CC[C@]4(C)C3[C@@H](O)C[C@@]21C` (some centres undefined), 101% (inactive).

Regarding `CO[C@H]1[C@@H](O)[C@@H](C)O[C@H](O[C@H]2CCC3(C)C4CCC5(C)[C@@H](C6=CC(=O)OC6)CC[C@]5(O)[C@@H]4CC[C@]3(O)C2)[C@@H]1O` (some centres undefined), the activity remaining is 113% (inactive). As for `NC[C@H]1O[C@H](O[C@H]2C(O[C@@H]3O[C@H](CO)[C@@H](O)[C@H]3O)[C@@H](O)[C@H](N)C[C@@H]2N)[C@H](N)[C@@H](O)[C@@H]1O` (some centres undefined), the figure is 123% (inactive); as for `OC(CCN1CCCC1)(c1ccccc1)C1CCCCC1` (centres undefined), 99.4% (inactive); as for `COc1ccnc(CS(=O)c2nc3ccc(OC(F)F)cc3[nH]2)c1OC` (centres undefined), 127% (inactive). Turning to `COc1ccc2oc3ccccc3c(=O)c2c1`, the activity remaining is 106% (inactive). As for `CC(=O)OC/C=C(\C)CC/C=C(\C)CC/C=C(\C)CC/C=C(\C)CC/C=C(\C)CC/C=C(\C)CC/C=C(\C)CC/C=C(\C)CCC=C(C)C`, the figure is 120% (inactive); as for `OC(Cn1cncn1)(Cn1cncn1)c1ccc(F)cc1F`, 105% (inactive); as for `Cc1cc(O)cc(C)c1Cl`, 94.5% (inactive). For the molecule `O=C(O)CCCCC1SCC2NC(=O)NC21` (centres undefined), the activity remaining was 121% (inactive). As for `COc1cc([C@@H]2c3cc4c(cc3[C@H](O)[C@H]3COC(=O)[C@@H]23)OCO4)cc(OC)c1OC`, the figure is 82.7% (inactive); as for `CC1(C)CC23C(=O)CCC(O)C2(C)CCC13` (centres undefined), 113% (inactive).

As to `C/C=C(/C(=C/C)c1ccc(O)cc1)c1ccc(O)cc1`, the activity remaining is 115% (inactive). As for `CC1(C)O[C@@H]2CC3C4C[C@H](F)C5=CC(=O)CC[C@]5(C)C4[C@@H](O)C[C@]3(C)[C@]2(C(=O)CO)O1` (some centres undefined), the activity remaining is 118% (inactive).

As to `CC12OC(=O)CC3C(C)(C)[C@H](O)C=C[C@]3(C)C1CC[C@]1(C)C2=CC(=O)O[C@H]1c1ccoc1` (some centres undefined), the activity remaining is 118% (inactive). `COc1cc(O)c(C(=O)O)c(O)c1`: the activity remaining was 102% (inactive).

Regarding `CC[C@H]1OC(=O)C[C@@H](O)[C@H](C)[C@@H](O[C@@H]2O[C@H](C)[C@@H](O[C@H]3C[C@@](C)(O)[C@@H](O)[C@H](C)O3)[C@H](N(C)C)[C@H]2O)[C@@H](CC=O)C[C@@H](C)C(=O)/C=C/C(C)=C/[C@@H]1CO[C@@H]1O[C@H](C)[C@@H](O)[C@@H](OC)[C@H]1OC`, the activity remaining was 112% (inactive).

Regarding `CCC(C(N)=O)c1ccccc1` (centres undefined), the activity remaining was 119% (inactive). With `Cc1c(Nc2ncccc2C(=O)O)cccc1C(F)(F)F`, the activity remaining is 117% (inactive). As for `O=C(O)[C@H](O)[C@@](O)(Cc1ccc(O)cc1)C(=O)O`, the figure is 103% (inactive); as for `CO/N=C(\C(=O)NC1C(=O)N2C(C(=O)OCOC(=O)C(C)(C)C)=C(/C=C\c3scnc3C)CSC12)c1csc(N)n1` (centres undefined), 120% (inactive); as for `C=C1C2CC[C@@]3(C)[C@H](c4ccoc4)OC(=O)C[C@]13O[C@H]1CC(O)C(C)(C)C(CC(=O)OC)[C@@]21C` (some centres undefined), 86.1% (inactive). As to `COc1ccc(/C=C/C(=O)c2cc(O)ccc2O)cc1`, the activity remaining was 87.4% (inactive). In the case of `CC(=O)O[C@@H]1C[C@@]2(C)C(CC[C@@H]2C(C)=O)C2CCC3=CC(=O)CC[C@]3(C)C21` (some centres undefined), the activity remaining is 88.2% (inactive).

`CC(=O)[C@@]1(O)CCC2C3C=C(Cl)C4=CC(=O)[C@@H]5CC5[C@]4(C)C3CC[C@@]21C` (some centres undefined): the activity remaining was 105% (inactive).

For the molecule `CO[C@@]1(NC(=O)C(C(=O)O)c2ccc(O)cc2)C(=O)N2C(C(=O)O)=C(CSc3nnnn3C)CO[C@@H]21` (some centres undefined), the activity remaining is 102% (inactive). As for `CCC[C@H](N[C@@H](C)C(=O)N1[C@H](C(=O)O)C[C@@H]2CCCC[C@@H]21)C(=O)OCC`, the figure is 121% (inactive); as for `COc1ccc(-c2cc(=O)c3c(O)cc(O[C@@H]4O[C@H](CO[C@H]5O[C@H](C)[C@@H](O)[C@H](O)[C@@H]5O)[C@@H](O)[C@H](O)[C@H]4O)cc3o2)cc1O`, 90.7% (inactive).
